# Experimental data: PubChem BioAssay (NCATS)
# Values joined by “and” are separate entries in the source; they are usually repeats but may differ in a detail not shown here. Equal values may be shown once. Inconclusive results are not listed. Where a call stands in place of a potency, no number is given. A number with no mark means an inactive call. Active and inactive are the calls of the source. Calls follow the shape of the dose curve; as a rule, active = well fitted curve in the direction sought with a large enough effect; inconclusive = small, poorly fitted or top-dose-only effect, or another doubt; inactive = no such curve, though single readings can be large; an effect the other way counts as inactive or inconclusive. Where a SMILES comes first, the peptide text is derived from it. Bridges are numbered along the chain shown (N, C = ends). [ ]: non-standard residue; d: D form. The star is where a group is joined. X1 = CCC(C)C(N)C1=NC(C(=O)*)CS1; dOrn = NCCC[C@@H](N)C(=O)O
# Columns and labels:
# [1] = biological target: Cytochrome P450 3A7 (Homo sapiens) (UniProt P24462); test: Cytochrome P450 family 3 subfamily A member 7 (CYP3A7) small molecule antagonists: luciferase biochemical qHTS assay (AID 1963596); also: nearly all actives have a fitted effect of over 40% in size
# Cytochrome P450 3A7 (Homo sapiens), sequence (P24462 whole entry, looked up): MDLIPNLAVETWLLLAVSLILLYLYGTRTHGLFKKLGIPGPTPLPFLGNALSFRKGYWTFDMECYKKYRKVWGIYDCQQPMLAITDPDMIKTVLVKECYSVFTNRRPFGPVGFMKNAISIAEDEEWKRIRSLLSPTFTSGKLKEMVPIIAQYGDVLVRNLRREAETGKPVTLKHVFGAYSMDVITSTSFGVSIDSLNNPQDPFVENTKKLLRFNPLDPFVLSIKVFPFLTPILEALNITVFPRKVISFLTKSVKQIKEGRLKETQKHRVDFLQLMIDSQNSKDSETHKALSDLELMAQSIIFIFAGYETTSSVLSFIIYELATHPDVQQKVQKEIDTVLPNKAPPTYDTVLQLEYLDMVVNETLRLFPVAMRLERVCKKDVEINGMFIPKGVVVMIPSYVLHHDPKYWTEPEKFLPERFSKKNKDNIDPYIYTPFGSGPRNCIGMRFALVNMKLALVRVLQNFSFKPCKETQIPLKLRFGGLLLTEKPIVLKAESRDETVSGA
# In short: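 Luminescence from luciferin released by CYP3A7 from a proluciferin substrate, read 20 min after detection reagent. Compound and enzyme-substrate mix sat 10 min before NADPH regeneration solution; reaction ran 1 h at room temperature.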
# [2] = Viability qHTS for spleen associated tyrosine kinase inhibitor (SYKi) naive MV4-11 cells (AID 1963823); also: nearly all actives have a fitted effect of over 40% in size; also: potency is read from the fitted curve at half-maximal effect
# In short: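 In this viability screen, compounds acted on SYK inhibitor naive MV4-11 cells for three days (72 hr, 37 C). Remaining viable cells were measured by CellTiter-Glo luminescence following a 10 min room-temperature development.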
# [3] = Viability qHTS for spleen associated tyrosine kinase inhibitor (SYKi) drug resistant MV4-11 cells (AID 1963824); also: nearly all actives have a fitted effect of over 35% in size; also: potency is read from the fitted curve at half-maximal effect
# In short: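 SYK-inhibitor-resistant MV4-11 AML cells were seeded at 500 per well onto compound and cultured 72 hours (37 °C, 5% CO2). CellTiter-Glo was then added, and after 10 min at room temperature, luminescence gave viability.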
# [4] = Cellular viability qHTS for adrenocortical cancer (ACC) cell line SW-13 (AID 1963989); settings: SW-13 ACC cells viability, CellTiter-Glo, 48 h; activity (max response): stronger effect = lower value; also: nearly all actives have a fitted effect of over 65% in size; also: potency is read from the fitted curve at half-maximal effect;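 as to activity (max response): cells grown in serum-free medium with ITS supplement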
# In short: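 Viability was read as CellTiter-Glo luminescence after 48 h compound treatment (up to 46 uM final) of SW-13 cells grown serum-free; titration curves were fit with a four-parameter logistic model to give IC50 and efficacy.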
Compound,"activity change, negative = inhibition [1]",viability (% of control) [2],"viability, % of control [3]",activity (max response) [4] [%],Potency [1],Potency [2],Potency [3],Potency [4]
NCCCNCCSP(=O)(O)O,11.1% [at 11.5 µM],79.8% [at 9.25 µM],105% [at 9.25 µM],1.65,–,–,–,–
O=C(O)CCCCC(=O)O,–,–,–,10.5,inactive,inactive,inactive,–
COc1ccc(C2C(=O)c3ccccc3C2=O)cc1,–,–,–,8.16,inactive,inactive,inactive,–
O=C(/C=C/c1ccccc1)OCc1ccccc1,–,–,–,5.62,inactive,inactive,inactive,–
CCO[C@H](Cc1ccc(OCCc2ccc(OS(C)(=O)=O)cc2)cc1)C(=O)O,–,–,–,6.74,inactive,inactive,inactive,–
CCC(C)C(N)C1=NC(C(=O)N[C@@H](CC(C)C)C(=O)N[C@H](CCC(=O)O)C(=O)N[C@H](C(=O)N[C@H]2CCCCNC(=O)[C@H](CC(N)=O)NC(=O)[C@@H](CC(=O)O)NC(=O)[C@H](Cc3cnc[nH]3)NC(=O)[C@@H](Cc3ccccc3)NC(=O)[C@H]([C@@H](C)CC)NC(=O)[C@@H](CCCN)NC2=O)[C@@H](C)CC)CS1 (some centres undefined) (X1-L[dE]IK[dOrn]I[dF]H[dD]N; lactam 4-C),–,–,–,-8.42,inactive,inactive,inactive,–
O=c1ccc2ccccc2o1,–,–,–,-0.445,inactive,inactive,inactive,–
O=Cc1ccccc1C=O,–,–,–,0.792,inactive,inactive,inactive,–
O=C1N=C(O)CN1/N=C/c1ccc(-c2ccc([N+](=O)[O-])cc2)o1,–,–,–,12.2,inactive,inactive,inactive,–
O=C(O)[C@@H](O)[C@H](O)[C@H](O)[C@@H](O)C(=O)O,–,–,–,9.05,inactive,inactive,inactive,–
COc1cccc(OC)c1C(=O)N[C@@H]1C(=O)N2[C@@H]1SC(C)(C)[C@@H]2C(=O)O,–,–,–,11.1,inactive,inactive,inactive,–
CCCCC/C(C=O)=C\c1ccccc1,–,–,–,6.34,inactive,inactive,inactive,–
C=CCc1ccc(O)c(OC)c1,–,–,–,6.59,inactive,inactive,inactive,–
CNCc1ccc(C)c(NC(=O)c2ccc(Nc3nc(-c4ccccc4)c4ccccc4n3)cc2)c1,–,–,–,–,inactive,7.42 µM (active),7.42 µM (active),28.2 µM (active)
CCC(=O)Nc1cccc(Oc2nc(Nc3ccc(N4CCN(C)CC4)cc3OC)ncc2Cl)c1,–,–,–,-16.6,inactive,1.64 µM (active) and 2.35 µM (active),2.91 µM (active) and 2.35 µM (active),–
O=C(c1ccccc1)C(O)c1ccccc1 (centres undefined),–,–,–,11.7,inactive,inactive,inactive,–

Compound,"activity change, negative = inhibition [1]",viability (% of control) [2],"viability, % of control [3]",activity (max response) [4] [%],Potency [1],Potency [2],Potency [3],Potency [4]
O=c1[nH]c([C@@H]2CCCN2)nc2c1oc1ccc(Cl)cc12,–,–,–,-13.8,inactive,8.2 µM (active) and 16.6 µM (active),16.4 µM (active),–
CC1(C)S[C@@H]2[C@H](NC(=O)C(C(=O)O)c3ccccc3)C(=O)N2[C@H]1C(=O)O (some centres undefined),–,–,–,3.14,inactive,inactive,inactive,–
Cc1[nH]c(/C=C2\C(=O)Nc3ccc(F)cc32)c(C)c1C(=O)NC[C@H](O)CN1CCOCC1,–,–,–,-9.94,inactive,13 nM (active) and 26.3 nM (active),23.1 nM (active) and 46.8 nM (active),–
CCCCCCCCCCCCOS(=O)(=O)O,–,–,–,4.63,inactive,inactive,inactive,–
O=C(O)Cn1cnnn1,–,–,–,12.6,inactive,inactive,inactive,–
O=C(O)c1cc(=O)c2ccccc2o1,–,–,–,-0.886,inactive,inactive,inactive,–
COc1cc(S(N)(=O)=O)cc(C(=O)O)c1OC,–,–,–,10.1,inactive,inactive,inactive,–
C[C@H]1O[C@@H](O[C@H]2[C@@H](O)C[C@H](O[C@H]3[C@@H](O)C[C@H](O[C@H]4CC[C@@]5(C)[C@H](CC[C@@H]6[C@@H]5C[C@@H](O)[C@]5(C)[C@@H](C7=CC(=O)OC7)CC[C@]65O)C4)O[C@@H]3C)O[C@@H]2C)C[C@H](O)[C@@H]1O,–,–,–,–,inactive,103 nM (active) and 118 nM (active),58 nM (active) and 118 nM (active),0.0708 µM (active)
CC(=O)Nc1c(I)cc(I)c(C(=O)O)c1I,–,–,–,-1.35,inactive,inactive,inactive,–
CC(C)(C)C(=O)OCOC(=O)C1N2C(=O)CC2S(=O)(=O)C1(C)C (centres undefined),–,–,–,14.5,inactive,inactive,inactive,–
CCOCCn1c(C2CCN(CCc3ccc(C(C)(C)C(=O)O)cc3)CC2)nc2ccccc21,–,–,–,2.01,inactive,inactive,inactive,–
CCCCC(CC)COC(=O)c1ccccc1O (centres undefined),–,–,–,7.38,inactive,0.596 µM (active),5.96 µM (active),–
CC(=O)NCCCCCC(=O)O,–,–,–,-2.94,inactive,inactive,inactive,–
CC(C(=O)O)c1ccc(CC2CCCC2=O)cc1 (centres undefined),–,–,–,7.96,inactive,inactive,inactive,–
CCN1CCc2nc(N)oc2CC1,–,–,–,7.47,inactive,inactive,inactive,–
